# Assay results taken from PubChem BioAssay AID1053197 (The Scripps Research Institute Molecular Screening Center, 2014).
# The whole screen tested about 370,000 compounds, of which about 2,600 (0.7%) were called active.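 Rule for the calls: active = inhibition above a cutoff: mean of compounds within the control limits plus 3 SD of those (cut at about 17% in these data); inactive = the rest.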 Many of the other results were omitted from the sample, so actives are more common in it than they were.
# Molecular target: Sialate O-acetylesterase (Homo sapiens) (UniProt Q9HAT2)
# Sequence (Q9HAT2 whole entry, looked up): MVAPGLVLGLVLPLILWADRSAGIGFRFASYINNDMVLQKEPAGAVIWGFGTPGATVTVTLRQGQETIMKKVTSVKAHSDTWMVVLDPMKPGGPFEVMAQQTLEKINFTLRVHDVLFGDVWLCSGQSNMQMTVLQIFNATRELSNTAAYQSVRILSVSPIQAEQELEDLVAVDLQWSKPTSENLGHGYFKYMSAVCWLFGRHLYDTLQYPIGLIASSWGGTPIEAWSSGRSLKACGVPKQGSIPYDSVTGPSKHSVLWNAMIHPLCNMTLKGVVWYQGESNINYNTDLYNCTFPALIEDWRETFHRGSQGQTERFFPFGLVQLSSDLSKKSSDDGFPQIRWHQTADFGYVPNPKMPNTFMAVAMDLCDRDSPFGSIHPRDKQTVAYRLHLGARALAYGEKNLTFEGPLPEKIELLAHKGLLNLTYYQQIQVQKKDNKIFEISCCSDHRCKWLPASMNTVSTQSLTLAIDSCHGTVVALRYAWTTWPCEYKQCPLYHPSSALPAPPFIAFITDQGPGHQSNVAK
# Test: blockers of sialate O-acetylesterase activity-probe labeling – biochemical, fluorescence polarization, FP-Rh probe, 1536-well HTS, primary screen (AID 1053197);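 note: 0% = plate median of compound wells and 100% = probe without SIAE protein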
# Conditions: SIAE FP-Rh probe binding, at 9.66 µM, hits give high values
row,SMILES,inhibition
1,Cc1cccc(C(=O)N2CCC(c3nc4ccccc4s3)CC2)c1,1.7% (inactive)
2,CCOC(=O)[C@]12CCCC3=C1N(CCC3)C(=O)[C@@H](CC(=O)N1CCSCC1)C2,-3.23% (inactive)
3,CNC(=S)NNC(=O)c1ccc(N(C)C)cc1,10.3% (inactive)
4,O=C(c1ccncc1)N1CC[C@H]2[C@H](CCCN2Cc2ccc(F)cc2)C1,2.68% (inactive)
5,COc1ccccc1-n1c(SCC(=O)O)nc2sc3c(c2c1=O)CCC3,-0.36% (inactive)
6,Oc1ccc(N=Cc2sc3ccccc3c2Cl)cc1,22.5% (active)
7,CCc1ccc(N(CC)c2ncnc3nc[nH]c23)cc1,-3.78% (inactive)
8,O=C(CC[C@H]1O[C@@H](n2ccc(=O)[nH]c2=O)[C@H](O)[C@@H]1O)N[C@H](Cc1ccccc1)C(=O)NCc1ccco1,1.02% (inactive)
9,COc1ccc(-c2ccc3nnc(SCC(=O)Nc4ccc(NC(C)=O)cc4)n3n2)cc1,-23.3% (inactive)
10,C=C(C)C#CC(Cc1ccccc1)N(CC1CC1)/C(N)=N/C(=O)OCc1ccccc1 (stereo unspecified),8.05% (inactive)
11,Cc1ccc(NC(=S)NNC(=O)CSc2nnc(SCc3ccccc3Cl)s2)cc1,5.21% (inactive)
12,O=[N+]([O-])c1ccccc1NCc1ccc(Cl)cc1,0.44% (inactive)
13,CC[C@@H](CCC(=O)N(c1ccccc1)c1ccccc1)C1CC1,-1.88% (inactive)
14,NS(=O)(=O)c1ccc(NC(=S)NC(=O)c2cccnc2)cc1,1.85% (inactive)
15,O=C(NNc1c2ccccc2nc2ccccc12)c1cc2ccccc2cc1O,49.5% (active)
16,NS(=O)(=O)c1ccc(NC(=O)COC(=O)c2c3c(nc4ccccc24)/C(=C\c2ccc4c(c2)OCO4)CCC3)cc1,43.9% (active)
17,CCOC(=O)C(=O)C1C(=O)Nc2ccccc21 (stereo unspecified),20.6% (active)
18,O=C(Cn1cncn1)N/N=C/c1c2ccccc2cc2ccccc12,-1.87% (inactive)
19,O=C(N/N=C1\CCSC1)c1cc(Cl)ccc1O,8.12% (inactive)
20,Cc1ccc(OCc2nnc(SC/C=C/c3ccccc3)n2Cc2ccco2)cc1,4.07% (inactive)
21,O=C(c1cccnc1)N1CCN(S(=O)(=O)c2cccs2)CC1,4.01% (inactive)

row,SMILES,inhibition
1,COc1cc(NC(=O)C2CCCN(S(=O)(=O)c3ccc(C(C)(C)C)cc3)C2)cc(OC)c1 (stereo unspecified),-0.78% (inactive)
2,CC(c1c[nH]c2ccccc12)c1c(-c2ccccc2)n(C)c2ccccc12 (stereo unspecified),10.3% (inactive)
3,COC(=O)[C@H](C(C)C)N(CCc1cn(Cc2ccccc2)nn1)S(=O)(=O)c1ccc(F)cc1Br,0.91% (inactive)
4,S=C(Nc1ccc(Br)cc1)NC1CCN(Cc2ccccc2)CC1,17.1% (active)
5,C#CCNC(=O)C[C@H]1C[C@@]2(C(=O)OC)C(=C[C@H](C(C)C)O[C@@H]2C2CC2)N(Cc2ccco2)C1=O,4.68% (inactive)
6,CC(CCN1CCC(C(O)(c2ccccc2)c2ccccc2)CC1)Oc1ccc(Cl)cc1 (stereo unspecified),-3.91% (inactive)
7,O=C(Nc1cccc(Cl)c1)OC1CC2CC1[C@H]1CCCCN1[C@H]2Cc1ccccc1 (stereo partly specified),-4.13% (inactive)
8,COC(=O)[C@]12C[C@H](CC(=O)N3CCN(C(=O)C4CC4)CC3)C(=O)N(CCC3=CCCCC3)C1=C[C@H](C(C)C)O[C@@H]2C1CC1,0.92% (inactive)
9,Cc1ccc(CN2CCCCC(NC(=O)C3CCCCC3)C2=O)cc1 (stereo unspecified),-2.58% (inactive)
10,Cc1ccc(-n2c(SCC(=O)Nc3ccc(S(=O)(=O)Nc4nccs4)cc3)nnc2-c2ccncc2)cc1,-12.6% (inactive)
11,COc1cc(/C=C/C(=O)OCC(=O)NCCCc2ccccc2)ccc1O,9.1% (inactive)
12,Cc1ccccc1OCC(=O)NCC(=O)OCC(=O)c1ccc2ccccc2c1,-1.57% (inactive)
13,COc1ccc(Cn2cc(COC(=O)N(C)Cc3ccccc3)nn2)cc1,0.99% (inactive)
14,O=C1CC[C@@H](COc2ccc3[nH]cc(-c4ccccc4)c3c2-c2ccccc2)N1,3.06% (inactive)
15,CNS(=O)(=O)c1ccc(NC(=O)Nc2ccc3c(c2)OCO3)cc1,-0.18% (inactive)
16,O=C(CCCCCN1C(=O)C2C3C=CC(C3)C2C1=O)Nc1ccccc1 (stereo unspecified),0.48% (inactive)
17,Cc1[nH]c2ccccc2c1C(=O)CSCC(=O)O,30.1% (active)
18,CCCCOCCCNC(=O)C[C@H]1C[C@@]2(C(=O)OC)C(=C[C@H](C(C)(C)C)O[C@@H]2C)N(CCc2ccc(OC)c(OC)c2)C1=O,-1.28% (inactive)
19,Cn1cccc1/C=N/NC(=O)CNc1cccc2ccccc12,18.6% (active)
20,CCC(C)[C@@H](C(=O)OC)N(CCc1cn(Cc2ccccc2)nn1)S(=O)(=O)c1ccccc1Br (stereo partly specified),-2.68% (inactive)
